# Measurements from PubChem BioAssay (NCI).
# This is part of a sample that, as a whole, favours compounds with a hit. Of some 79,000 tested, about 15% had one in any assay. A number with no mark means an inactive call. Active and inactive are the calls of the source. No stated cut-off is given here; in the data, active means growth inhibition above about 70%; inactive means the rest.
# Tests used:
# [1] = NCI Yeast Anticancer Drug Screen. Data for the rad52 strain (AID 147);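 further: 0% = growth of vehicle-treated control cultures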; details: S. cerevisiae rad52 mutant growth inhibition, stronger effect = higher value
# Procedure, shortened: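 DNA repair-defective yeast; compound exposure; growth scored against vehicle controls.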
# [2] = NCI Yeast Anticancer Drug Screen. Data for the wt1 strain (AID 149);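 further: 0% = growth of vehicle-treated wt1 cultures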; details: S. cerevisiae wt1 strain (SPY 50644) growth inhibition, stronger effect = higher value
# Procedure, shortened: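 Growth inhibition read against vehicle controls after compound exposure of the wt1 yeast strain.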
# [3] = NCI Yeast Anticancer Drug Screen. Data for the rad50EPP+ strain (AID 151);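 further: 0% = growth of vehicle-treated control cultures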; details: S. cerevisiae rad50 mutant strain, stronger effect = higher value
# Procedure, shortened: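 rad50EPP+ yeast treated with test compounds. Readout: growth vs vehicle control.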
# [4] = NCI Yeast Anticancer Drug Screen. Data for the mgt1 strain (AID 153); details: S. cerevisiae mgt1 mutant growth inhibition, stronger effect = higher value
# Procedure, shortened: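 Growth inhibition relative to vehicle controls was scored for the mgt1 yeast strain after compound exposure.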
# [5] = NCI Yeast Anticancer Drug Screen. Data for the rad50 strain (AID 155);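 further: 0% = growth of vehicle-only cultures of the same strain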; details: S. cerevisiae rad50 strain growth inhibition, stronger effect = higher value
# Procedure, shortened: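 Readout: growth inhibition relative to vehicle-treated cultures. Compound exposure was carried out in a genetically defined yeast strain deficient in DNA damage repair.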
# [6] = NCI Yeast Anticancer Drug Screen. Data for the mec2-1 strain (AID 157); details: S. cerevisiae mec2-1 strain, stronger effect = higher value
# Procedure, shortened: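 Growth inhibition is read against vehicle-treated controls after compound exposure of the mec2-1 yeast strain, which is defective in DNA damage repair or cell cycle control.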
# [7] = NCI Yeast Anticancer Drug Screen. Data for the rad14 strain (AID 159);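 further: 0% = growth of vehicle-treated control cultures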; details: S. cerevisiae rad14 strain growth inhibition, stronger effect = higher value
# Procedure, shortened: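 Growth inhibition vs vehicle controls; genetically altered yeast strain (DNA damage repair defect) treated with test compounds.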
# [8] = NCI Yeast Anticancer Drug Screen. Data for the sgs1 mgt1 strain (AID 161);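 further: 0% = growth of cultures given vehicle only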; details: S. cerevisiae sgs1 mgt1 strain, stronger effect = higher value
# Procedure, shortened: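 Compounds are added to genetically altered yeast, and growth is compared with cultures given vehicle alone to give percent inhibition.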
# [9] = NCI Yeast Anticancer Drug Screen. Data for the CLN2oe strain (AID 163);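 further: 0% = growth of vehicle-only control cultures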; details: S. cerevisiae CLN2oe strain, stronger effect = higher value
# Procedure, shortened: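 Compound-treated yeast; growth vs vehicle ctrl = % inhibition. Genetically altered strain (cell-cycle control).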
# [10] = NCI Yeast Anticancer Drug Screen. Data for the bub3 strain (AID 167); details: S. cerevisiae bub3 mutant strain, stronger effect = higher value
# Procedure, shortened: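 Readout: yeast growth inhibition, expressed relative to vehicle-only wells. The test organism is a mutant strain from a panel with lesions in DNA repair or checkpoint genes.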
# [11] = NCI Yeast Anticancer Drug Screen. Data for the wt2 strain (AID 169);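 further: 0% = growth of vehicle-treated yeast cultures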; details: S. cerevisiae wt2 strain growth inhibition, stronger effect = higher value
# Procedure, shortened: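 Compound exposure of yeast; growth compared with vehicle controls; inhibition reported.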
# [12] = NCI Yeast Anticancer Drug Screen. Data for the mlh1 strain (AID 171);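 further: 0% = growth of vehicle-treated control cultures of the same strain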; details: S. cerevisiae mlh1 strain growth inhibition, stronger effect = higher value
# Procedure, shortened: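 Compounds are applied to a genetically altered yeast strain, and its growth is compared with that of vehicle-treated cultures to give percent inhibition.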
# [13] = NCI Yeast Anticancer Drug Screen. Data for the sgs1 strain (AID 173);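 further: 0% = growth of vehicle-only control cultures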; details: S. cerevisiae sgs1 mutant, stronger effect = higher value
# Procedure, shortened: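 Compounds applied to genetically altered yeast; growth compared with vehicle-treated cultures to give % inhibition.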
# [14] = NCI Yeast Anticancer Drug Screen. Data for the mlh1 rad18 strain (AID 175); details: S. cerevisiae mlh1 rad18 strain growth inhibition, stronger effect = higher value
# Procedure, shortened: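 Cells of a genetically altered yeast strain, deficient in DNA damage repair, were treated with compound. Their growth was then compared with that of vehicle-treated cultures to give inhibition.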
# [15] = NCI Yeast Anticancer Drug Screen. Data for the rad18 strain (AID 177); details: S. cerevisiae rad18 mutant growth inhibition, stronger effect = higher value
# Procedure, shortened: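 Compounds are applied to a repair-deficient yeast strain, and growth is compared with that of vehicle-treated cultures to give percent inhibition.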
# [16] = at 5.0 µM (retest, dose inferred, filed as 0.5)
# [17] = at 50.0 µM (retest, dose inferred, filed as 5.0)
compound,measurement,setting,value
c1ccc2c(c1)sc1c3cnccc3ccc21,growth inhibition,[1]; at 1.2 µM,11%
same,growth inhibition,[1]; at 3.7 µM,41%
same,growth inhibition,[1]; at 11.0 µM,62%
same,growth inhibition,[1]; at 33.0 µM,84% (active)
same,growth inhibition,[1]; at 100.0 µM,86% (active)
same,growth inhibition,[2]; at 1.2 µM,-1%
same,growth inhibition,[2]; at 3.7 µM,14%
same,growth inhibition,[2]; at 11.0 µM,23%
same,growth inhibition,[2]; at 33.0 µM,22%
same,growth inhibition,[2]; at 100.0 µM,23%
same,growth inhibition,[3]; at 1.2 µM,36%
same,growth inhibition,[3]; at 3.7 µM,46%
same,growth inhibition,[3]; at 11.0 µM,55%
same,growth inhibition,[3]; at 33.0 µM,73% (active)
same,growth inhibition,[3]; at 100.0 µM,65%
same,growth inhibition,[4]; at 1.2 µM,1%
same,growth inhibition,[4]; at 3.7 µM,-1%
same,growth inhibition,[4]; at 11.0 µM,0%
same,growth inhibition,[4]; at 33.0 µM,-3%
same,growth inhibition,[4]; at 100.0 µM,3%
same,growth inhibition,[5]; at 1.2 µM,12%
same,growth inhibition,[5]; at 3.7 µM,36%
same,growth inhibition,[5]; [16],35%
same,growth inhibition,[5]; at 11.0 µM,64%
same,growth inhibition,[5]; at 33.0 µM,74% (active)
same,growth inhibition,[5]; [17],74% (active)
same,growth inhibition,[5]; at 50.0 µM,94.3% (active)
same,growth inhibition,[5]; at 100.0 µM,73% (active)
same,growth inhibition,[6]; at 1.2 µM,4%
same,growth inhibition,[6]; at 3.7 µM,2%
same,growth inhibition,[6]; [16],-34%
same,growth inhibition,[6]; at 11.0 µM,3%
same,growth inhibition,[6]; at 33.0 µM,8%
same,growth inhibition,[6]; [17],-20%
same,growth inhibition,[6]; at 50.0 µM,47.4%
same,growth inhibition,[6]; at 100.0 µM,12%
same,growth inhibition,[7]; at 1.2 µM,4%
same,growth inhibition,[7]; at 3.7 µM,15%
same,growth inhibition,[7]; at 11.0 µM,37%
same,growth inhibition,[7]; at 33.0 µM,32%
same,growth inhibition,[7]; at 100.0 µM,29%
same,growth inhibition,[8]; [16],-55%
same,growth inhibition,[8]; [17],-34%
same,growth inhibition,[8]; at 50.0 µM,23.6%
same,growth inhibition,[9]; at 1.2 µM,4%
same,growth inhibition,[9]; at 3.7 µM,8%
same,growth inhibition,[9]; at 11.0 µM,1%
same,growth inhibition,[9]; at 33.0 µM,5%
same,growth inhibition,[9]; at 100.0 µM,8%
same,growth inhibition,[10]; at 1.2 µM,13%
same,growth inhibition,[10]; at 3.7 µM,15%
same,growth inhibition,[10]; [16],-35%
same,growth inhibition,[10]; at 11.0 µM,24%
same,growth inhibition,[10]; at 33.0 µM,34%
same,growth inhibition,[10]; [17],-8%
same,growth inhibition,[10]; at 50.0 µM,44.9%
same,growth inhibition,[10]; at 100.0 µM,39%
same,growth inhibition,[11]; at 1.2 µM,8%
same,growth inhibition,[11]; at 3.7 µM,14%
same,growth inhibition,[11]; at 11.0 µM,25%
same,growth inhibition,[11]; at 33.0 µM,36%
same,growth inhibition,[11]; at 100.0 µM,32%
same,growth inhibition,[12]; at 1.2 µM,-9%
same,growth inhibition,[12]; at 3.7 µM,-1%
same,growth inhibition,[12]; at 11.0 µM,2%
same,growth inhibition,[12]; at 33.0 µM,10%
same,growth inhibition,[12]; at 100.0 µM,9%
same,growth inhibition,[13]; at 1.2 µM,-8%
same,growth inhibition,[13]; at 3.7 µM,-10%
same,growth inhibition,[13]; at 11.0 µM,3%
same,growth inhibition,[13]; at 33.0 µM,9%
same,growth inhibition,[13]; at 100.0 µM,8%
same,growth inhibition,[14]; [16],-171%
same,growth inhibition,[14]; [17],-49%
same,growth inhibition,[14]; at 50.0 µM,45.5%
same,growth inhibition,[15]; at 1.2 µM,-8%
same,growth inhibition,[15]; at 3.7 µM,1%
same,growth inhibition,[15]; at 11.0 µM,-1%
same,growth inhibition,[15]; at 33.0 µM,-2%
same,growth inhibition,[15]; at 100.0 µM,13%
COC(=O)/C=C(/CC(=O)OC)C(=O)OC,growth inhibition,[1]; at 1.2 µM,0%
same,growth inhibition,[1]; at 3.7 µM,-1%
same,growth inhibition,[1]; at 11.0 µM,-1%
same,growth inhibition,[1]; at 33.0 µM,-1%
same,growth inhibition,[1]; at 100.0 µM,-2%
same,growth inhibition,[2]; at 1.2 µM,-2%
same,growth inhibition,[2]; at 3.7 µM,0%
same,growth inhibition,[2]; at 11.0 µM,-1%
same,growth inhibition,[2]; at 33.0 µM,-3%
same,growth inhibition,[2]; at 100.0 µM,-3%
same,growth inhibition,[3]; at 1.2 µM,2%
same,growth inhibition,[3]; at 3.7 µM,-2%
same,growth inhibition,[3]; at 11.0 µM,-1%
same,growth inhibition,[3]; at 33.0 µM,-1%
same,growth inhibition,[3]; at 100.0 µM,-3%
same,growth inhibition,[4]; at 1.2 µM,-3%
same,growth inhibition,[4]; at 3.7 µM,0%
same,growth inhibition,[4]; at 11.0 µM,0%
same,growth inhibition,[4]; at 33.0 µM,0%
same,growth inhibition,[4]; at 100.0 µM,-3%
same,growth inhibition,[5]; at 1.2 µM,0%
same,growth inhibition,[5]; at 3.7 µM,-44%
same,growth inhibition,[5]; [16],59%
same,growth inhibition,[5]; at 11.0 µM,4%
same,growth inhibition,[5]; at 33.0 µM,-4%
same,growth inhibition,[5]; [17],3%
same,growth inhibition,[5]; at 50.0 µM,16.6%
same,growth inhibition,[5]; at 100.0 µM,-4%
same,growth inhibition,[6]; at 1.2 µM,-1%
same,growth inhibition,[6]; at 3.7 µM,-3%
same,growth inhibition,[6]; [16],12%
same,growth inhibition,[6]; at 11.0 µM,1%
same,growth inhibition,[6]; at 33.0 µM,0%
same,growth inhibition,[6]; [17],6%
same,growth inhibition,[6]; at 50.0 µM,9.4%
same,growth inhibition,[6]; at 100.0 µM,-3%
same,growth inhibition,[7]; at 1.2 µM,0%
same,growth inhibition,[7]; at 3.7 µM,1%
same,growth inhibition,[7]; at 11.0 µM,2%
same,growth inhibition,[7]; at 33.0 µM,3%
same,growth inhibition,[7]; at 100.0 µM,-1%
same,growth inhibition,[8]; [16],90% (active)
same,growth inhibition,[8]; [17],15%
same,growth inhibition,[8]; at 50.0 µM,-8.4%
same,growth inhibition,[9]; at 1.2 µM,0%
same,growth inhibition,[9]; at 3.7 µM,-4%
same,growth inhibition,[9]; at 11.0 µM,0%
same,growth inhibition,[9]; at 33.0 µM,-2%
same,growth inhibition,[9]; at 100.0 µM,-2%
same,growth inhibition,[10]; at 1.2 µM,-4%
same,growth inhibition,[10]; at 3.7 µM,-3%
same,growth inhibition,[10]; [16],9%
same,growth inhibition,[10]; at 11.0 µM,-2%
same,growth inhibition,[10]; at 33.0 µM,-2%
same,growth inhibition,[10]; [17],15%
same,growth inhibition,[10]; at 50.0 µM,-15.2%
same,growth inhibition,[10]; at 100.0 µM,-1%
same,growth inhibition,[11]; at 1.2 µM,-3%
same,growth inhibition,[11]; at 3.7 µM,8%
same,growth inhibition,[11]; at 11.0 µM,0%
same,growth inhibition,[11]; at 33.0 µM,-1%
same,growth inhibition,[11]; at 100.0 µM,-1%
same,growth inhibition,[12]; at 1.2 µM,-2%
same,growth inhibition,[12]; at 3.7 µM,-1%
same,growth inhibition,[12]; at 11.0 µM,0%
same,growth inhibition,[12]; at 33.0 µM,0%
same,growth inhibition,[12]; at 100.0 µM,-2%
same,growth inhibition,[13]; at 1.2 µM,0%
same,growth inhibition,[13]; at 3.7 µM,1%
same,growth inhibition,[13]; at 11.0 µM,3%
same,growth inhibition,[13]; at 33.0 µM,2%
same,growth inhibition,[13]; at 100.0 µM,3%
same,growth inhibition,[14]; [16],33%
same,growth inhibition,[14]; [17],1%
same,growth inhibition,[14]; at 50.0 µM,10.8%
same,growth inhibition,[15]; at 1.2 µM,3%
same,growth inhibition,[15]; at 3.7 µM,2%
same,growth inhibition,[15]; at 11.0 µM,1%
same,growth inhibition,[15]; at 33.0 µM,1%
same,growth inhibition,[15]; at 100.0 µM,-4%
